Reference: ChEMBL document CHEMBL3988442, “University of Dundee, Small-Polar-MMV Screening Library” (2021)
Entries with a potency or affinity are not part of this list.

The molecules below were run against Protein translocase subunit SecA (Escherichia coli (strain K12)) (UniProt P10408) (assay: Assay to Identify E. coli SecA ATPase Inhibitors). Details: 30 µM.
Sequence of Protein translocase subunit SecA (Escherichia coli (strain K12)) (P10408 whole entry): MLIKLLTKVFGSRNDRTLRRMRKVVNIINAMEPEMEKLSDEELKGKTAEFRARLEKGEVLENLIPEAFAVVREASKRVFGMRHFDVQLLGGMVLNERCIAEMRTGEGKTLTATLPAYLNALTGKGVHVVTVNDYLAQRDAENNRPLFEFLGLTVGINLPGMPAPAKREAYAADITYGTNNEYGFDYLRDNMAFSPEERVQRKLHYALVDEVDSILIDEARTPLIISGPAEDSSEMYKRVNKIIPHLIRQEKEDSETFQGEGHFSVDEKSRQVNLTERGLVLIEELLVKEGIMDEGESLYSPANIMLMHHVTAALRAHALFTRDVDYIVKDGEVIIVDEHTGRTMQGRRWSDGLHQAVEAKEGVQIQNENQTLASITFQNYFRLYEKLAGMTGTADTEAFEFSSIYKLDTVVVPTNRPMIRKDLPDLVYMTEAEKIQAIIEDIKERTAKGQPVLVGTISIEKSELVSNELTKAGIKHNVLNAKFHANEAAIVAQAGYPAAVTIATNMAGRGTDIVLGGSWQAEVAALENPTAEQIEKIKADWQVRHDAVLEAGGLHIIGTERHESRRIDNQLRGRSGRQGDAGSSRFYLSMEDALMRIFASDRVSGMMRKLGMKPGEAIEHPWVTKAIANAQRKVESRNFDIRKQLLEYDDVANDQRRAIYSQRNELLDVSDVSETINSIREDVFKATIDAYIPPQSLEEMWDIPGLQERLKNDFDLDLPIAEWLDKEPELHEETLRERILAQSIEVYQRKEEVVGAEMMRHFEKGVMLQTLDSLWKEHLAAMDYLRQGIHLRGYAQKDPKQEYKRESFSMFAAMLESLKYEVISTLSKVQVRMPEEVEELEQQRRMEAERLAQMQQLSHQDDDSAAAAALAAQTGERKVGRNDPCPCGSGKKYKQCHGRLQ
Type: functional
Set-up: scale not given: direction of the effect not stated beside the values
Work on `CCc1nc(C2CCCN2C(=O)c2ccc3c(c2)nnn3CC)no1` (stereo not given) yielded a Percent Effect of -3.49%. Molecule `c1cnnc(N2CCCC2CNCc2nc(-c3ccsc3)no2)c1` (stereo not given) has a Percent Effect of -4.07%. `CC(=O)N1N=C(c2ccccc2)OC1C(=O)NCCC1=CCCCC1` (stereo not given) gave a Percent Effect of 1.88%. Molecule `CCO[C@@H]1CO[C@@]2(CCCN(S(=O)(=O)c3cccnc3)C2)C1` has a Percent Effect of -2.66%. With `Cc1ccc(C(=O)N2CCC3(CC2)COC(COc2ccccn2)C3)o1` (stereo not given) the Percent Effect was -7%. `CS(=O)(=O)NCC1CCCN(C(=O)COc2ccc(F)cc2)C1` (stereo not given) gave a Percent Effect of -1.75%. `CN1CC(c2ccccc2)CC12CCN(C(=O)c1c(Cl)cnn1C)CC2` (stereo not given) showed a Percent Effect of -3.22%. `O=C(NCc1cc[nH]n1)NCC(O)COc1cccc(F)c1` (stereo not given) was tested, and the Percent Effect was -1.6%. With `O=C1NC2(CCN(Cc3cccnc3)CC2)CC1c1ccncc1` (stereo not given) the Percent Effect was -3.31%. `CCSCCC(=O)NS(=O)(=O)c1ccc2c(c1)OCCO2` was tested, and the Percent Effect was -2%. With `CC(C)CN1CCN(C)C2(CCN(Cc3ccsc3)CC2)C1=O` the Percent Effect was -3.52%. With `COc1c(C2CCCN2Cc2c(C)noc2C)c(C)nn1C` (stereo not given) the Percent Effect was -5.49%. `CC(C)(N)C(=O)N1CCCC1c1cncc(Oc2ccc(F)cc2)n1` (stereo not given) gave a Percent Effect of -4.32%. `O=C1CC2(CCN(Cc3ccoc3)C2)CN1c1ccc2c(c1)OCO2` (stereo not given) gave a Percent Effect of -7.31%. `CCC(NC(N)=O)c1ccccc1OCC(=O)N1CCCC1` (stereo not given) gave a Percent Effect of -1.4%. Molecule `CCOc1ccccc1C(=O)N1CCCC1c1ncc2c(n1)CCNC2` (stereo not given) has a Percent Effect of -5.15%. `Cc1cc(CN(C)C(=O)NCC(C)N2CCc3ccccc32)no1` (stereo not given) gave a Percent Effect of -2.85%. With `Cc1ccc(CCN2CCC(N(C)Cc3noc(C4CC4)n3)C2)cc1` (stereo not given) the Percent Effect was -0.729%. `CC(C)n1[nH]c(=O)c2c1NC(=O)CC2c1cccnc1` (stereo not given) was tested, and the Percent Effect was 0.982%. For `O=C(NCCOc1ccc2c(c1)CCC2)N1CCS(=O)(=O)CC1`, the Percent Effect was -6.68%. Work on `CCC(NC(=O)CC(F)(F)F)c1ccccc1OCC(=O)N1CCCC1` (stereo not given) yielded a Percent Effect of -0.84%. `CC(C)CN1C[C@@H]2CN(C(=O)[C@H]3CCCO3)C[C@@H]2C1=O` was tested, and the Percent Effect was -2.4%. `CN1CCN(c2cc(CNC(=O)c3ccc(=O)[nH]n3)ccn2)CC1` was tested, and the Percent Effect was -0.863%. `CC(=O)N1CC(=O)N(c2ccccc2)CC12CCN(CC1CC1)C2` (stereo not given) showed a Percent Effect of -11%. `CC(C)c1ncc(S(C)(=O)=O)c(C2CCCNC2)n1` (stereo not given) was tested, and the Percent Effect was -5.26%. `CC(C)c1noc(CCCC(=O)NC2CCS(=O)(=O)C2)n1` (stereo not given) was tested, and the Percent Effect was -0.362%. Molecule `c1ccc(OCc2ccncc2)c(CNC2CCc3ncnn3C2)c1` (stereo not given) has a Percent Effect of 1.01%. For `O=C(Nc1ccccc1)C1=CC2(CCNCC2)c2ccccc21`, the Percent Effect was -2.8%. In the case of `CC(NC(=O)N1CCN(c2ccc(Cl)cc2)CC1)C(=O)N1CCSCC1` (stereo not given), the Percent Effect is reported as -6.05%. With `CC(C)N(Cc1nc2c(cnn2C)c(=O)[nH]1)c1ccccc1` the Percent Effect was -2.48%. `CCc1nc(C2CCCN2C(=O)c2ncoc2CC)no1` (stereo not given) was tested, and the Percent Effect was -4.57%. `O=C(c1ccc(F)cc1F)N1C[C@@H](O)[C@H](N2CCOCC2)C1` showed a Percent Effect of -1.31%. With `Cc1cnn(CC2CCN(CC(O)COc3ccc(F)cc3)CC2)c1` (stereo not given) the Percent Effect was -5.77%. For `Cc1cc(-c2nn(C)c(Cl)c2CN2CCOCC(O)C2)no1` (stereo not given), the Percent Effect was -4.83%. For `CC(=O)N(Cc1ncc(C)o1)C1CCN(CCCc2cnn(C)c2)C1` (stereo not given), the Percent Effect was -1.84%. Work on `Cc1ccc([C@@H]2CN(C(=O)c3ccc[nH]3)C[C@H]2NC(=O)C2CC2)cc1` yielded a Percent Effect of -2.9%. For `Cc1cnn(CC2CN(CC(=O)NCc3ccccn3)CCO2)c1` (stereo not given), the Percent Effect was -3.5%. For `COc1ccc(C(=O)N2CC[C@H](CO)[C@H](O)C2)c(C)c1`, the Percent Effect was -7.05%. For `Cc1nccn1C1CCCN(C(=O)COCC(F)(F)F)C1` (stereo not given), the Percent Effect was -0.686%. `O=C(CSc1ccc(F)c(F)c1)NS(=O)(=O)c1ccc2c(c1)OCCO2` gave a Percent Effect of -1.98%.

The molecules below were run against T1, Ubiquitin-activating enzyme e1, putative (Leishmania donovani (strain BPK282A1)) (UniProt E9BSI1) (assay: Leishmania donovani Ubiquitin Activating Enzyme (LdE1)). Details: 30 µM.
T1 sequence (whole entry): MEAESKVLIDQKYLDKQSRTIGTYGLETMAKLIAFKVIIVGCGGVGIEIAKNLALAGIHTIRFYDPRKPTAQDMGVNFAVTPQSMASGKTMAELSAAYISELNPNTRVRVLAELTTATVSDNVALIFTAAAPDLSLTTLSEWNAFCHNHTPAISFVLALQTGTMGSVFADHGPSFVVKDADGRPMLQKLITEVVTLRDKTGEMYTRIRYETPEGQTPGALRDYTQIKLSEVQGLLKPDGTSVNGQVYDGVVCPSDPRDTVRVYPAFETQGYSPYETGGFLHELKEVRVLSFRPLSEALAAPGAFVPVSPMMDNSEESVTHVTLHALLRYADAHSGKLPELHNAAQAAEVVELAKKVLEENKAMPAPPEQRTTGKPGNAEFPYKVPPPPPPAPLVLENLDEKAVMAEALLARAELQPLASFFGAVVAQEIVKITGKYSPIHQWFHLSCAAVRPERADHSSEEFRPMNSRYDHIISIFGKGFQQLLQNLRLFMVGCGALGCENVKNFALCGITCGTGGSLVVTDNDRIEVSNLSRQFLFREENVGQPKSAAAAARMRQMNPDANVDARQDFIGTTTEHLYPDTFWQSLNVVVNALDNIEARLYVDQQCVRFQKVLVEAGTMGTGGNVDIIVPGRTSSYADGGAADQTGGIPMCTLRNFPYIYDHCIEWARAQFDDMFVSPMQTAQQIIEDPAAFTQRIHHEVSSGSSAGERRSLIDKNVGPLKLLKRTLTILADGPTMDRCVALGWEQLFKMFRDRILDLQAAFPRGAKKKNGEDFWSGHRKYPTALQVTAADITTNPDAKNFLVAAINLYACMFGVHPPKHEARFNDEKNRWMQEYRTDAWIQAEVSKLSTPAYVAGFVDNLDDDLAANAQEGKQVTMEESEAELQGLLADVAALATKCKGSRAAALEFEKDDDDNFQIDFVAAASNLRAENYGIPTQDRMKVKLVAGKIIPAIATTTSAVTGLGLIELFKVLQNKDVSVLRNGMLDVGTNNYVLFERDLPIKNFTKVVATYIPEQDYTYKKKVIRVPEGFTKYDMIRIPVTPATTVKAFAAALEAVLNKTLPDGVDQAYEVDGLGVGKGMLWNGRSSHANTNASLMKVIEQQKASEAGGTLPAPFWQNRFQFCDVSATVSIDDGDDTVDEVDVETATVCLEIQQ
Type: functional
Set-up: scale not given: direction of the effect not stated beside the values
In the case of `CCc1nc(C2CCCN2C(=O)c2ccc3c(c2)nnn3CC)no1` (stereo not given), the Percent Effect is reported as 0%. Work on `c1cnnc(N2CCCC2CNCc2nc(-c3ccsc3)no2)c1` (stereo not given) yielded a Percent Effect of -23.1%. `CC(=O)N1N=C(c2ccccc2)OC1C(=O)NCCC1=CCCCC1` (stereo not given) showed a Percent Effect of 12%. `CCO[C@@H]1CO[C@@]2(CCCN(S(=O)(=O)c3cccnc3)C2)C1` showed a Percent Effect of 11.7%. With `Cc1ccc(C(=O)N2CCC3(CC2)COC(COc2ccccn2)C3)o1` (stereo not given) the Percent Effect was 19.5%. Work on `CS(=O)(=O)NCC1CCCN(C(=O)COc2ccc(F)cc2)C1` (stereo not given) yielded a Percent Effect of 10.3%. `CN1CC(c2ccccc2)CC12CCN(C(=O)c1c(Cl)cnn1C)CC2` (stereo not given) gave a Percent Effect of 5.41%. `O=C(NCc1cc[nH]n1)NCC(O)COc1cccc(F)c1` (stereo not given) showed a Percent Effect of 10.7%. Molecule `O=C1NC2(CCN(Cc3cccnc3)CC2)CC1c1ccncc1` (stereo not given) has a Percent Effect of 6.49%. For `CCSCCC(=O)NS(=O)(=O)c1ccc2c(c1)OCCO2`, the Percent Effect was 10.3%. In the case of `CC(C)CN1CCN(C)C2(CCN(Cc3ccsc3)CC2)C1=O`, the Percent Effect is reported as 6.49%. With `COc1c(C2CCCN2Cc2c(C)noc2C)c(C)nn1C` (stereo not given) the Percent Effect was -2.67%. `CC(C)(N)C(=O)N1CCCC1c1cncc(Oc2ccc(F)cc2)n1` (stereo not given) showed a Percent Effect of 17.3%. Molecule `O=C1CC2(CCN(Cc3ccoc3)C2)CN1c1ccc2c(c1)OCO2` (stereo not given) has a Percent Effect of 1.3%. `CCC(NC(N)=O)c1ccccc1OCC(=O)N1CCCC1` (stereo not given) showed a Percent Effect of 10.3%. With `CCOc1ccccc1C(=O)N1CCCC1c1ncc2c(n1)CCNC2` (stereo not given) the Percent Effect was 4%. `Cc1cc(CN(C)C(=O)NCC(C)N2CCc3ccccc32)no1` (stereo not given) was tested, and the Percent Effect was -2.6%. `Cc1ccc(CCN2CCC(N(C)Cc3noc(C4CC4)n3)C2)cc1` (stereo not given) showed a Percent Effect of 10.3%. `CC(C)n1[nH]c(=O)c2c1NC(=O)CC2c1cccnc1` (stereo not given) gave a Percent Effect of 13.5%. `O=C(NCCOc1ccc2c(c1)CCC2)N1CCS(=O)(=O)CC1` showed a Percent Effect of 2.56%. `CCC(NC(=O)CC(F)(F)F)c1ccccc1OCC(=O)N1CCCC1` (stereo not given) showed a Percent Effect of 15.4%. In the case of `CC(C)CN1C[C@@H]2CN(C(=O)[C@H]3CCCO3)C[C@@H]2C1=O`, the Percent Effect is reported as 16.9%. In the case of `CN1CCN(c2cc(CNC(=O)c3ccc(=O)[nH]n3)ccn2)CC1`, the Percent Effect is reported as 12.8%. With `CC(=O)N1CC(=O)N(c2ccccc2)CC12CCN(CC1CC1)C2` (stereo not given) the Percent Effect was 1.3%. In the case of `CC(C)c1ncc(S(C)(=O)=O)c(C2CCCNC2)n1` (stereo not given), the Percent Effect is reported as 10.8%. Work on `CC(C)c1noc(CCCC(=O)NC2CCS(=O)(=O)C2)n1` (stereo not given) yielded a Percent Effect of 13.3%. Molecule `c1ccc(OCc2ccncc2)c(CNC2CCc3ncnn3C2)c1` (stereo not given) has a Percent Effect of 17.9%. `O=C(Nc1ccccc1)C1=CC2(CCNCC2)c2ccccc21` was tested, and the Percent Effect was 9.09%. Work on `CC(NC(=O)N1CCN(c2ccc(Cl)cc2)CC1)C(=O)N1CCSCC1` (stereo not given) yielded a Percent Effect of 8.11%. Work on `CC(C)N(Cc1nc2c(cnn2C)c(=O)[nH]1)c1ccccc1` yielded a Percent Effect of 10.3%. For `CCc1nc(C2CCCN2C(=O)c2ncoc2CC)no1` (stereo not given), the Percent Effect was 7.69%. `O=C(c1ccc(F)cc1F)N1C[C@@H](O)[C@H](N2CCOCC2)C1` gave a Percent Effect of 20%. With `Cc1cnn(CC2CCN(CC(O)COc3ccc(F)cc3)CC2)c1` (stereo not given) the Percent Effect was 2.6%. `Cc1cc(-c2nn(C)c(Cl)c2CN2CCOCC(O)C2)no1` (stereo not given) showed a Percent Effect of 13.5%. With `CC(=O)N(Cc1ncc(C)o1)C1CCN(CCCc2cnn(C)c2)C1` (stereo not given) the Percent Effect was 18.7%. With `Cc1ccc([C@@H]2CN(C(=O)c3ccc[nH]3)C[C@H]2NC(=O)C2CC2)cc1` the Percent Effect was 5.41%. Work on `Cc1cnn(CC2CN(CC(=O)NCc3ccccn3)CCO2)c1` (stereo not given) yielded a Percent Effect of 8%. `COc1ccc(C(=O)N2CC[C@H](CO)[C@H](O)C2)c(C)c1` was tested, and the Percent Effect was 5.41%. For `Cc1nccn1C1CCCN(C(=O)COCC(F)(F)F)C1` (stereo not given), the Percent Effect was 2.56%. With `O=C(CSc1ccc(F)c(F)c1)NS(=O)(=O)c1ccc2c(c1)OCCO2` the Percent Effect was 2.56%.
